Bioassay records deposited in PubChem by National Center for Advancing Translational Sciences (NCATS).
RGS4 inh: inhibitors of human regulator of G protein signaling 4 | P49798 | Transcreener GDP fluorescence polarization, RGS4-accelerated GTP hydrolysis | Potency, µM (series often up to 114 µM), for the others: at the top dose activity change, negative = inhibition, most hits filed as inhibitors | 390,000 tested, 0.039% active | AID 504845; active = well fitted inhibition curve with a large enough effect; inconclusive = small, poorly fitted or top-dose-only effect; inactive = no such curve, though single readings can be large or run the other way; note: potency is the fitted concentration of half-maximal effect; % is set by controls: 0 for no effect and ±100 for the full control effect; nearly all actives have a fitted effect of over 75% in size
Target sequence (P49798 whole entry, looked up): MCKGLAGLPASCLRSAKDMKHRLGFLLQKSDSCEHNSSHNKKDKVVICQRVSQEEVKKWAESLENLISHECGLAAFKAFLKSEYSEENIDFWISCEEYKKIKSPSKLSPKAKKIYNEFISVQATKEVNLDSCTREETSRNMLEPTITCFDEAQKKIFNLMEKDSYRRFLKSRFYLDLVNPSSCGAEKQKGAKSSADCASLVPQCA
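MLSMR compounds (23 nl, pin-transferred) preincubated 10 min at room temperature with a 500nM (2x) first reagent, then RGS4 at 900nM (2x) plus Transcreener GDP mix added; fluorescence polarization (620/688 nm) read before and after 90 min at 30 °C.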
D3 antag: blocks the human D3 dopamine receptor; 360,000 tested, 2.5% active; AID 652054; D3R cells, DiscoveRx beta-arrestin luminescence, antagonist mode; stronger effect = lower value; max response, negative = inhibition, %; in the data active = max response below about -50%; inconclusive = no clear call, values can overlap the other calls; note: % is set by controls: 0 for no effect and ±100 for the full control effect
Target sequence (P35462 whole entry, looked up): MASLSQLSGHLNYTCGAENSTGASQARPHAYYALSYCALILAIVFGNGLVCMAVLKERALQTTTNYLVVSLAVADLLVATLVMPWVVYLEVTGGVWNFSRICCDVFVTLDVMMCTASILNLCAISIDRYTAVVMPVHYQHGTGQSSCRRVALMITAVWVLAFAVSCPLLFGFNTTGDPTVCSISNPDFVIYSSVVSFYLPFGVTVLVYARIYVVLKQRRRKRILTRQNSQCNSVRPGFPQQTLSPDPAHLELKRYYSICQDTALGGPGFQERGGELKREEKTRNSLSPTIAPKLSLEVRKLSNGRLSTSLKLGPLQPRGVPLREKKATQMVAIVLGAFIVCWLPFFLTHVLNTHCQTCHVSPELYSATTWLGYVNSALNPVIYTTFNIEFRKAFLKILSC
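Cells expressing the human receptor were seeded at 1500 cells/well, incubated overnight at 37 degrees C in 5% CO2, then exposed to library compounds with dopamine controls for 90 minutes at 37 degrees C before luminescent detection.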
D3 ag: agonists of human D3 dopamine receptor; P35462; D3R DiscoveRx beta-arrestin cells, luminescence, 90 min; max activation, %; 410,000 tested, 0.58% active; in the data active = max activation above about 30%; note: 0% is about no effect
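Cells at 1500/well, incubated overnight, then treated with pinned compounds (dopamine as control) for 90 min at 37 degrees C. DiscoveRx reagent added for 30 - 60 minutes at room temperature; luminescence read.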
uPA generation: cell surface uPA generation inhibition | cell surface uPA generation assay, qHTS | Potency, µM (doses to about 38.3 µM), without a hit: at the highest dose activity change, negative = inhibition, actives largely listed as inhibitors | 330,000 tested, 0.31% active | AID 540303; active = well fitted inhibition curve with a large enough effect; inconclusive = small, poorly fitted or top-dose-only effect; inactive = no such curve, though single readings can be large or run the other way; tested in mouse RAW 264.7 cells; note: potency is the fitted concentration of half-maximal effect; % is set by controls: 0 for no effect and ±100 for the full control effect; nearly all actives have a fitted effect of over 55% in size
The depositor's hits bear a star; ? = inconclusive; . = not tested or not shown; ! = a repeat was not active; [ ] = another dose, or the depositor's remark. Rows were chosen to be rich in hits. Some 3.1% of all compounds tested hit in one or more screens of this group.

SMILES	RGS4 inh	D3 antag	D3 ag	uPA generation
CCCC1OC2C[C@@H]3[C@H]4CCC5=CC(=O)C=C[C@]5(C)[C@H]4C(O)C[C@]3(C)[C@]2(C(=O)CO)O1 (some centres not stated)	6.5%	.	.	.
COc1ccc(S(=O)(=O)Nc2cccc3cccnc23)cc1	-9.9%	.	.	.
C=CCN(c1ccccc1)S(=O)(=O)c1cccc(C(=O)NCC(c2ccc(OC)cc2)N2CCCCC2)c1 (configuration not stated)	-29.4%	?	-28.4	-8.5%
COCCn1c(SCC(=O)c2ccc(F)cc2)nc2cc(C(=O)NC3CCCC3)ccc2c1=O	-11.9%	.	1.2	.
O=C(Nc1nnc(C2CC2)o1)c1ccc(S(=O)(=O)N2CCCc3ccccc32)cc1	0.3%	-5.1	-9.3	6.31µM*
COc1cc2sc3cc(NCc4ccc5c(c4)OCO5)ccc3c(=O)c2cc1OC	4.3%	65.8	40.7*	1.5%
COC(=O)N/N=C/c1cc(Br)ccc1O	-13.3%	8.1	15.7	-1.5%
CC[C@@H](C)[C@@H]1CN([C@@H](C)CN2CCC[C@H]2CN2C(N)=NC[C@@H]2Cc2ccccc2)C(=N)N1CCc1ccc(Cl)c(Cl)c1	-16.3%	-66.2*	-47.6	-3.8%
C[C@@H](C(=O)Nc1ccc2ccccc2c1)[C@@H]1C[C@@]1(C)[C@@H](NC(=O)c1cnccn1)c1ccccc1	-11.6%	-75.5*	-11.1	-0.2%
COc1ccc(OCC(=O)Nc2c(C(=O)N3CCN(c4ccccc4)CC3)oc3ccccc23)cc1	-6.1%	.	88.8*	.
COCCOc1cc(NCc2ccccc2)c2ncn(C(C)C)c2c1	-41.9%	-70.6*	-14.7	-29.8%
CC(C)c1ccc2c(c1)C(N1CCN(C)CC1)Cc1cccnc1S2 (configuration not stated)	7.6%	-104.3*	-14.6	-10.2%
CC1=C(C(=O)Nc2ccccc2C(=O)N2CCN(c3ccccc3)CC2)SCCO1	.	3.9	-3.2	.
c1ccc(CNCCCn2cnc3c(OCc4ccccc4)ncnc32)cc1	41.6%	-14.5	-53.6	3.8%
OC(COCc1ccccc1)CN1CCN(Cc2ccc3c(c2)OCO3)CC1 (configuration not stated)	22.1%	-19.6	-12.8	2.7%
CCc1c(CN2CCN(c3ccccc3F)CC2)csc1C	-10.5%	.	-9.2	.
COc1ccc(-c2nnn(CC(=O)N(Cc3ccc(F)cc3)C(C(=O)NC3CCCC3)c3ccc(F)cc3)n2)cc1 (configuration not stated)	18.3%	-60.4*	-10.7	-6.5%
CCOC(=O)c1nnn(-c2ccccc2)c1C	-10.6%	-8.7	-5.4	-12.1%
Cn1c(CNC2CCCCC2)c(C#N)c2ccccc21	31.6%	-76.7*	-6.1	1.0%
CCC(C(=O)NCCc1ccc(SC)cc1)n1nc(C)c2c(C)n(-c3ccc(C)cc3)nc2c1=O (configuration not stated)	-13.0%	.	-3.7	.
Cc1oc2ccc(O)c(CN3CCCCCC3)c2c1C(=O)Nc1cccc(C(F)(F)F)c1	17.2%	.	-23.4	.
O=C(NCCn1ccc2ccccc21)c1ccc(Cl)cc1	24.0%	.	-13.4	.
COc1ccc(C(CNC(=O)c2ccc(OC)c(S(=O)(=O)N3CCCC3)c2)N2CCCC2)cc1 (configuration not stated)	18.5%	-82.6*	-23.1	-1.9%
CC(C)C[C@@H](CNCC(=O)[C@H](CC(=O)O)NC(=O)c1[nH]cnc1C(=O)N[C@H](CN)CC(C)C)NC(=O)c1nc[nH]c1C(=O)N[C@@H](C)C(=O)O	-0.3%	-52.8*	2.7	-1.5%
CCOC(=O)CN(C(=O)Cn1nnc(-c2ccc(OC)cc2)n1)C(C(=O)NC1CCCC1)c1ccc(F)cc1 (configuration not stated)	-0.8%	-11.0	-7.4	-12.8%
SMILES	RGS4 inh	D3 antag	D3 ag	uPA generation
CC(=O)CC1(O)C(=O)N(CN2CCN(c3ccccc3)CC2)c2ccccc21 (configuration not stated)	2.6%	-58.1*	-23.5	9.4%
CCC1OC(=O)C[C@@H](O)[C@H](C)[C@@H](O[C@@H]2O[C@H](C)C[C@H](N(C)C)[C@H]2O)[C@@H](CC=O)C[C@@H](C)C(=O)/C=C/[C@]2(C)OC2C1C (some centres not stated)	.	.	-9.2	.
O=S1(=O)C=C(Sc2nc3ccccc3s2)c2ccccc21	?	-97.7*	-9.1	-9.9%
CCOC(=O)c1[nH]ncc1CN1CCCC(C(=O)c2cc(Cl)ccc2OC)C1 (configuration not stated)	-15.4%	-101.7*	-1.2	-0.9%
COc1ccc(NC(=O)c2cccnc2)c(OC)c1	-12.6%	18.7	2.6	.
CCCNCC1COc2ccccc2O1 (configuration not stated)	8.6%	-69.9*	-43.7	.
Clc1ccc(/C=N/Nc2ccccn2)cc1	-1.3%	9.2	1.0	-0.3%
CSc1nc(-c2ccccc2)[nH]c(=S)c1C(C)=O	-9.2%	-93.4*	-8.3	-4.6%
COc1ccc(/C=N/N2C(=O)CSC2=S)cc1Br	-38.1%	21.2	36.5*	9.3%
O=C[C@H](O)[C@@H](O)[C@H](O[C@H]1O[C@H](CO)[C@@H](O[C@H]2O[C@H](CO)[C@@H](O)[C@H](O)[C@H]2O)[C@H](O)[C@H]1O)[C@H](O)CO	.	.	8.9	.
CCCOC1(C(F)(F)F)NC(=O)N(c2cccc(Cl)c2)C1=O (configuration not stated)	-37.2%	.	-19.2	.
O=C(C[n+]1ccc2ccccc2c1)c1ccc2ccc3ccccc3c2c1	.	-78.0*	-15.5	.
O=C(Cn1c(=O)sc2ccc(Cl)cc21)N1CCN(CCO)CC1	.	.	8.1	.
C=CS(=O)(=O)c1c2cc(OC)ccc2nc2ccc(OC)cc12	?	-82.6*	-23.4	-9.1%
OCCC1CN(Cc2ccc(F)cc2)CCN1CCc1ccccc1 (configuration not stated)	-6.6%	-24.9	-26.0	7.0%
CCOc1ccc(NC(=O)c2ccc(F)cc2F)cc1	28.3%	-64.9*	-1.3	-16.4%
NC(=S)c1cc2ccc(O)cc2oc1=O	-25.9%	-68.3*	-25.1	0.2%
COc1cc(C)c(C(C)C)cc1S(=O)(=O)N1CCN(C)CC1	-0.6%	-18.4	0.2	-2.1%
COc1ccccc1Cn1ccn(Cc2ccc(C)cc2)c(=O)c1=O	-5.7%	.	-5.0	.
Nc1[nH]n2c(=O)cc(-c3ccccc3)nc2c1N=Nc1ccc(S(N)(=O)=O)cc1	-22.2%	?	-5.3	-1.1%
COc1ccc(-c2nc3n(n2)C(c2ccncc2)C(C(N)=O)=C(C)N3)cc1 (configuration not stated)	0.2%	-59.1*	-3.4	-2.3%
Cc1cc(=O)oc2cc(OCCc3ccccc3)ccc12	11.1%	-7.6	-2.3	-3.4%
O=C(OCn1ncc(Cl)c(Cl)c1=O)c1ccc(C(F)(F)F)cc1	-30.3%	-85.3*	1.1	-10.8%
Cc1cc(C2=NNC(=NC3CC3)SC2)c(C)n1-c1ccccc1F	-21.9%[11.4 µM]	-3.6	-1.8	1.58µM*
COc1ccc(NC(=O)C2CCCO2)cc1 (configuration not stated)	-7.3%	-14.4	2.0	-7.5%
SMILES	RGS4 inh	D3 antag	D3 ag	uPA generation
Cc1cccc(Cn2cc3c(=O)n(CC(=O)Nc4ccc(C)c(F)c4)nc-3c3cc(F)ccc32)c1	-15.6%	.	7.0	.
O=C(N/N=C/c1ccc[nH]1)c1sc2ccccc2c1Cl	13.1%	-64.7*	-29.8	-5.1%
CN(C)CCOc1cc(Cl)cc(Cl)c1	-3.5%[11.4 µM]	-63.6*	-12.0	?
Cc1cccnc1C(NC(=O)C1CCN(CCCOc2ccc(F)cc2)CC1)c1ccccc1 (configuration not stated)	.	-83.9*	-25.5	.
COc1ccc2oc(C(=O)N3CCN(C/C=C/c4ccccc4)CC3)c(C)c2c1	10.1%	0.0	30.3*	-2.6%
Cc1ccc(CN2CCN(C/C=C/c3ccc(F)cc3)CC2CCO)o1 (configuration not stated)	22.7%	-92.9*	-13.7	-17.9%
CCC(CO)Oc1cc(NCc2ccc(C)cc2)c2ncn(C(C)C)c2c1 (configuration not stated)	-39.4%	-17.7	5.6	-1.5%
